HEK293 tox – kills HEK 293 cells; HEK 293 viability, ATP luminescence (CellTiter-Glo), 48-72 h; Potency, µM (doses to about 115 µM), actives largely listed as inhibitors; 6.6% of 94,000 active; note: nearly all actives have a fitted effect of over 60% in size
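HEK 293 seeded at 250 cells/well receive compound via pintool. After 48 or 72 hr at 37 degree Celsius, 5% CO2 and 95% humidity, CellTiter-Glo is dispensed and luminescence read following 10 min at room temperature.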
hNpr1 antagonist – blocks ANP-stimulated signaling of human Npr1 receptor; P16066; HEK293 hNpr1 GloSensor cGMP, ANP-stimulated luminescence; Potency, µM (top dose mostly 46.3 µM), most hits filed as inhibitors; 1.6% of 76,000 active; AID 1347048; calls by dose curve; note: nearly all actives have a fitted effect of over 60% in size
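Compound pre-incubated 30 min at room temperature on GloSensor-loaded HEK293 cells stably carrying hNpr1 and the pGS-40F cGMP biosensor. Stimulation uses hNppA at 0.1 nM final; luminescence is taken at baseline and 20 min post-agonist.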
3T3 cytotox – cytotoxic compounds in NIH 3T3 cells; AID 1345082; Potency, µM (series often up to 96.7 µM), hits mostly inhibitors; NIH 3T3 viability, CellTiter-Glo ATP luminescence, 48-72 h; 4.3% of 94,000 active; note: nearly all actives have a fitted effect of over 55% in size
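Luminescent ATP readout (CellTiter-Glo, 10 min RT) after 48 or 72 hr compound exposure of NIH 3T3 cells seeded at 400 cells/well in 1536-well format; quantitative HTS.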
SNCA expr inh – reduces expression of the alpha-synuclein gene; 0.17% of 140,000 active; Potency, µM (highest dose often 57.2 µM), hits mostly inhibitors; HEK-293 SNCA-luciferase knock-in, luminescence, 24 h; note: nearly all actives have a fitted effect of over 45% in size
SNCA viab count – counter-screen for SNCA expression inhibitors: cell viability; HEK-293-SNCA-luc viability, GF-AFC fluorescence, 24 h; Potency, µM (doses to about 57.1 µM), hits mostly cytotoxic; 0.12% of 150,000 active; AID 1671193; note: nearly all actives have a fitted effect of over 30% in size
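HEK-293-SNCA-luc cells (1500/well) plated 24 h, then exposed 24 h to a dilution series; GF-AFC added 30 min at 37C, fluorescence 405/540 nm; normalised to medium-only and DMSO wells, Hill fit.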
FLuc inh – inhibitors of firefly (Photinus pyralis) luciferase. P08659. purified P. pyralis luciferase, luminescence, biochemical. Potency, µM (highest dose often 115 µM), usual class: inhibitors. 2.5% of 76,000 active; note: nearly all actives have a fitted effect of over 65% in size
Target sequence (P08659 whole entry, looked up): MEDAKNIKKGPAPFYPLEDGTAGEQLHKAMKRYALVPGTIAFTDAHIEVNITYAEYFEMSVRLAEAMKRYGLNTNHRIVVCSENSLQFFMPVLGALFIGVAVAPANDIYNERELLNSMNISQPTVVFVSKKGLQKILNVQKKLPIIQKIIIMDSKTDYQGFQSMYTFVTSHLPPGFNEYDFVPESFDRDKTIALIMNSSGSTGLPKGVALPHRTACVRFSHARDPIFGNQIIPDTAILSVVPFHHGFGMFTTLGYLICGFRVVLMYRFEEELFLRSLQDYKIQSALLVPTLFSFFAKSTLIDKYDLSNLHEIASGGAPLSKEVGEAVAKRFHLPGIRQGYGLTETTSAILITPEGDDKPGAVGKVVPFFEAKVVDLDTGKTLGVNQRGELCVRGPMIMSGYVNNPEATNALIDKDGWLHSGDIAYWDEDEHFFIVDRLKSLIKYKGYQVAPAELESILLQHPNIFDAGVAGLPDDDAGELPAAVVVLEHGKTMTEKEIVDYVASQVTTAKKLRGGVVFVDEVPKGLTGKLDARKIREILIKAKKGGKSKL
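Cell-free enzyme assay, 10nM P. pyralis luciferase, luciferin and ATP each at 10uM. Inhibition profiled over a 6-point titration, read as luminescence.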
Each line names hits and unclear results; the compound was inactive in the other large screens; ! = not active in a repeat. In the library only some 7.2% were active in any assay of this set; here they are far more common. Unless noted, calls come from the whole dose curve; as a rule, active = well fitted curve in the direction sought with a large enough effect; inconclusive = small, poorly fitted or top-dose-only effect, or another doubt; inactive = no such curve, though single readings can be large; an effect the other way counts as inactive or inconclusive.

O=C(NC1CCCN(c2cc(-c3ccc(F)cc3)[nH]n2)C1)c1cccc(F)c1 (stereo unspecified)	HEK293 tox 32µM, 3T3 cytotox inconclusive, SNCA viab count inconclusive
COCCNC(=O)[C@@H]1Cc2cn(Cc3ccccn3)c3cccc(c23)[C@H](CC(C)C)N1	HEK293 tox 28µM, 3T3 cytotox inconclusive, SNCA expr inh inconclusive, SNCA viab count inconclusive
CCCC(=O)c1cc2c(cc1NC(=O)c1ccccc1F)OCCO2	SNCA expr inh 14µM (no result: HEK293 tox, hNpr1 antagonist, 3T3 cytotox, FLuc inh)
O=C(c1cccs1)N1CCCN(c2cc(-c3ccc(F)cc3)[nH]n2)CC1	HEK293 tox inconclusive
COc1ccc(CN2CCCOC(CN3CCCCC3)C2)cc1C(=O)O (stereo unspecified)	none
CNC(=O)[C@@H]1C[C@H](Oc2cccnc2)CN1C(=O)c1n[nH]c2ccccc12	none
O=C(NCc1ccc(F)cc1)c1ccc2nnc(-c3cccc(C(F)(F)F)c3)n2c1	HEK293 tox 40µM, 3T3 cytotox inconclusive, SNCA expr inh inconclusive, SNCA viab count inconclusive (no result: hNpr1 antagonist, FLuc inh)
Cc1cc(C)c(CNC(=O)c2cc(-c3ccccc3O)cc3c2OCCN3C(C)C)c(=O)[nH]1	HEK293 tox inconclusive, 3T3 cytotox inconclusive
COc1ccc(N2CCN(C(=O)CN3C(=O)C(c4ccccc4)=NC3(C)C)CC2)cc1	HEK293 tox inconclusive, SNCA expr inh inconclusive
Fc1ccc(CN2CC(N3CCc4ccccc43)C2)cc1	none (no result: hNpr1 antagonist, FLuc inh)
CC(C)CCN1CC2(CCCN(C(=O)c3cc(C(F)(F)F)[nH]n3)C2)CCC1=O (stereo unspecified)	3T3 cytotox 45µM
COc1ccc(NC(=O)N2C[C@@H](F)C[C@H]2C(=O)N2CCCCC2)cc1F	none
O=C1CC(c2ccccc2)N(Cc2ccc(F)c(F)c2)CCCCCN1 (stereo unspecified)	HEK293 tox inconclusive, 3T3 cytotox 40µM, SNCA expr inh inconclusive
CCOc1cc(-c2nc3ccc(-c4ccc(OC)c(OC)c4OC)cc3o2)ccc1OC	none
O=c1c2nc(NCc3ccccc3)ccc2ncn1Cc1ccccc1	HEK293 tox inconclusive, 3T3 cytotox 35.5µM
COC(=O)[C@@H]1Cc2c([nH]c3ccccc23)[C@H]2C[C@@H](NCCN3CCOCC3)C[C@@H](c3ccc(F)cc3)N21	HEK293 tox 28µM, 3T3 cytotox inconclusive, SNCA expr inh inconclusive
Cc1cccc(C)c1N1C(C(=O)OC(C)(C)C)=C(O)c2ccccc2S1(=O)=O	HEK293 tox inconclusive, 3T3 cytotox 20µM (no result: hNpr1 antagonist, SNCA expr inh, SNCA viab count, FLuc inh)
CC(C)NC(=O)N1CNC(=O)C12CCN(C(=O)[C@@H](N)c1ccccc1)CC2	none (no result: hNpr1 antagonist, FLuc inh)
COc1ccc(CNC(=O)c2noc(-c3ccc(C)cc3)n2)cc1OC	HEK293 tox inconclusive, hNpr1 antagonist 13µM, 3T3 cytotox inconclusive, FLuc inh inconclusive
COc1ccc(NC(=O)C2(C)CCc3cnc(NCc4ccccc4)nc32)cn1 (stereo unspecified)	HEK293 tox inconclusive, 3T3 cytotox 13µM, SNCA viab count inconclusive
Cc1ccc2nc(C3CCCN(Cc4cccc(-c5cccnc5)c4)C3)[nH]c(=O)c2c1 (stereo unspecified)	HEK293 tox 32µM!, 3T3 cytotox inconclusive
CC(C)CNC(=O)c1nc2cccnc2n(C2CC2)c1=O	none (no result: hNpr1 antagonist, FLuc inh)
CN(C)c1nc2c(c(=O)[nH]1)CCN(Cc1cc(Cl)ccc1F)CC2	HEK293 tox inconclusive
CC(C)c1cccc(-c2cc(NCc3ccccn3)nc3[nH]ccc23)n1	HEK293 tox 45µM, 3T3 cytotox inconclusive, FLuc inh inconclusive
O=C(CN1C(=O)NC(c2ccc(Cl)cc2)C2=C1COC2=O)Nc1ccc(C(F)(F)F)cc1 (stereo unspecified)	HEK293 tox inconclusive, hNpr1 antagonist inconclusive, 3T3 cytotox 22.4µM, SNCA expr inh inconclusive
COc1ccccc1Nc1ccnc(N2CCC(C(=O)NCc3ccccc3)CC2)n1	HEK293 tox inconclusive, 3T3 cytotox inconclusive (no result: hNpr1 antagonist, FLuc inh)
CCOc1ccccc1C(=O)N1CCC(Cc2nc(-c3ccc(F)cc3)no2)CC1	HEK293 tox inconclusive, hNpr1 antagonist inconclusive, 3T3 cytotox inconclusive, SNCA expr inh inconclusive
CCN(Cc1ccccc1)c1ncncc1-c1nc(-c2ccccc2)no1	HEK293 tox 79µM, 3T3 cytotox inconclusive
O=C(c1nc(-c2ccc(F)cc2)c2ccccn12)N1CCOCC1	HEK293 tox 112µM
COc1cccc(-c2cccc(C(=O)N3CCN([S+](=O)([O-])c4ccccc4)CC3)c2)c1	HEK293 tox 35µM, 3T3 cytotox inconclusive (no result: hNpr1 antagonist, FLuc inh)
CCn1cc(CN(C)C(=O)CCC[C@@H]2[C@H]3CCCN4CCC[C@@H](CN2C)[C@@H]34)c(C)n1	none
c1ccc(CN[C@H]2CO[C@H]3[C@@H]2OC[C@@H]3n2cc(CC3CCCCC3)nn2)cc1	HEK293 tox inconclusive, 3T3 cytotox 35µM, SNCA expr inh inconclusive
Cc1ccccc1-c1[nH]nc2ncc(-c3cccc(F)c3)nc12	HEK293 tox 63µM, 3T3 cytotox inconclusive, FLuc inh 20µM
OCC1CCN(c2ccc(-c3nc(CCCc4ccccc4)no3)cn2)CC1	HEK293 tox inconclusive, hNpr1 antagonist 13µM, 3T3 cytotox inconclusive, FLuc inh inconclusive
O=C(C1CCOCC1)N1CC2CC(C1)[C@H]1CCCC(=O)N1C2 (stereo partly specified)	none
COCC1CN(Cc2cc(F)cc(Br)c2)CC12CCNCC2 (stereo unspecified)	HEK293 tox inconclusive, 3T3 cytotox inconclusive
Cc1ccc(CNC(=O)c2ccc(-c3ccc(N4CCSCC4)nc3)cc2)o1	HEK293 tox inconclusive, 3T3 cytotox inconclusive, SNCA viab count inconclusive, FLuc inh 28µM
CC1(C(=O)NC2CC2)CCc2cnc(Nc3ccccc3)nc21 (stereo unspecified)	HEK293 tox 40µM, hNpr1 antagonist inconclusive, 3T3 cytotox 28µM
Cn1cc(-c2cc(=O)c3ccnc(-c4cccc5[nH]ccc45)c3o2)cn1	HEK293 tox inconclusive, 3T3 cytotox inconclusive
Cc1cccc(CNC(=O)c2ccc3c(c2)N(C)C2CCCCCN2C3=O)c1 (stereo unspecified)	HEK293 tox inconclusive, SNCA viab count inconclusive
Cc1cc(N2CCN(C(=O)CCCS(N)(=O)=O)CC2)cc(C)n1	none
CNC(=O)c1cc(C2CC2)nc2c1c(C1CCN(C(=O)c3cccc(OC)c3)C1)nn2C (stereo unspecified)	HEK293 tox 79µM, 3T3 cytotox inconclusive (no result: hNpr1 antagonist, SNCA expr inh, SNCA viab count, FLuc inh)
CCN(CC)C(=O)CC[C@@H]1CNC(=O)[C@@H]2C[C@H](NCc3cccs3)CN12	3T3 cytotox inconclusive
NC(=O)C1CCN(C(=O)[C@H]2C[C@@H](O)[C@H](O)[C@@H]3N=C(Nc4cccc(C(F)(F)F)c4)S[C@@H]32)CC1	FLuc inh inconclusive
Cc1ccccc1-c1[nH]nc2ncc(-c3ccc(F)cc3)nc12	HEK293 tox 45µM, 3T3 cytotox inconclusive, SNCA viab count inconclusive, FLuc inh 22µM

Screening data as filed in PubChem.
